The full list was thinned out, with hits kept by preference.
Pf Dd2 growth – blocks in vitro growth of P. falciparum Dd2. P. falciparum Dd2 growth, SYBR Green, 72 h. AID 1347417. 4.3% of 120,000 active. Potency, µM (doses to about 28.9 µM), without a hit: at the top dose activity, negative = inhibition, most hits filed as inhibitors; active = well fitted inhibition curve with a large enough effect;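 also: plate controls were DMSO vehicle for no effect and reference drug for full effect; nearly all actives have a fitted effect of over 65% in size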
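Infected erythrocytes (Dd2, 0.3% parasitemia, 2.5% hematocrit final) are added to compound in RPMI-1640/Albumax II medium, grown 72 h at 37C in low oxygen, then lysed with saponin/Triton-X containing SYBR Green and read by fluorescence.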
The depositor's hits bear a star; i = inactive; [ ] = remark or other dose. Potency is read from the fitted curve at half-maximal effect.

SMILES	Pf Dd2 growth
COc1cc2c(cc1OC)C(CNC(=O)c1cccs1)N(C(=O)Nc1ccccc1F)CC2 (stereo not given)	i
Cc1ccsc1C(=O)N1CCC2(CC1)NCCc1c2[nH]c2ccccc12	i
COCCCNC(=O)[C@H]1CN(Cc2ccccc2)C[C@H]1C(=O)O	-7%
CC1Oc2ccc(NC(=O)Cc3ccccc3)cc2CN(Cc2ccc(F)cc2)C1=O (stereo not given)	-10%
O=C(c1ccc(Cn2cccn2)o1)N1CCC2(CC1)c1ccccc1CC2O (stereo not given)	-11%
O=C(c1ccc(F)cc1)N1CCC(OCCOc2cccnc2)CC1	i
CCc1ccccc1N1CC(c2nc3ccccc3n2Cc2cccc(C)c2)CC1=O (stereo not given)	-97%
Cn1c(C(=O)NCc2cccnc2)cc2c1CCN(Cc1ccccc1)C2	i
COc1ccc(CN2C(=O)[C@@H]3C[C@@H](CN3C(=O)c3cnccn3)Oc3ccccc32)cc1	-26%[44.1 µM]
COc1cccc(-c2nc3cc4c(cc3cc2CN2CCSCC2)OCO4)c1OC	11µM*
O=C(c1cccnc1OC1CCN(S(=O)(=O)c2cccc(F)c2)C1)N1CCOCC1 (stereo not given)	-4%
COc1ccc(CNC(=O)COCc2cc(-c3ccc4c(c3)OCO4)on2)cc1	150%
COc1ccccc1Nc1c2c(nc3ccc(NC(=O)c4cccc(OC)c4OC)cc13)CCCC2	5.6µM*
Cc1ncccc1OC1(C(=O)N2CCCC2c2nc(C(C)C)no2)CCNCC1 (stereo not given)	-5%
CCOCCCNC(=O)NC1CCN(c2ccc(OC)cc2)C1=O (stereo not given)	7%
Cc1cccc(-n2cc(CN3CCCC(C)(O)C3)c(-c3cccc(F)c3)n2)c1 (stereo not given)	8.9µM*
COc1cccc(NC(=O)N(Cc2cn(C)c3ccccc23)C2CCCCC2)c1	2.8µM*
O=C(Nc1ccc(F)cc1Cl)C1CCN(c2ncnc3c2nc2n3CCCCC2)CC1	2.8µM*
CC(C)NC(=O)c1onc(-c2ccc(F)cc2)c1[C@H](C)O	-13%[44.1 µM]
Cc1ccccc1N1CCN(C(=O)c2cc3cn(C4CC4)cc3s2)CC1	-8%
CCC(=O)N1CCc2cc(S(=O)(=O)CCC(=O)N3CCN(c4cccc(Cl)c4)CC3)ccc21	-12%
COc1ccc(Nc2ncc(C(=O)Nc3cccc(Cl)c3)c3ccccc23)cc1	i
CCNC(=O)[C@@H]1C[C@@H](O)CN1C1CCN(C(=O)c2cccc(OC)c2)CC1	-11%
COc1ccccc1-c1cnc(NC(=O)c2cccnc2)c2c1CCO2	20%[44.1 µM]
Cc1cc(OCCN2CCOCC2)c(C)c2c1CC[C@@H]([C@H](C)C(=O)N1CCOCC1)C2	i
SMILES	Pf Dd2 growth
O=C(NC1CCCCC1)C1CN(C(=O)c2ccc3c(c2)OCO3)CC12CCOCC2 (stereo not given)	3%
O=C(Cn1ncc2c3ccccc3n(Cc3ccc(Cl)cc3)c2c1=O)NCc1ccccn1	-22%
Cc1ccc(Cn2c(C3CCN(C(=O)c4cc(C)cc(C)c4)CC3)n[nH]c2=O)cc1	8.9µM*
CN1CC2(CCN(S(=O)(=O)c3cccnc3)CC2)CC1C(=O)N1CCOCC1 (stereo not given)	0%
O=C(CN1CCCCCC1=O)NC1CCCc2nc(-c3cccnc3)ncc21 (stereo not given)	-8%
Cc1ccc(NC(=O)N2CCC(CCNC(=O)C3(c4ccccc4)CC3)CC2)cc1F	i
CCc1ccc(CNC(=O)C2CCCN(c3nnc(C)c4c(C)n(-c5ccccc5)nc34)C2)cc1 (stereo not given)	-29%
CCN(CC)S(=O)(=O)c1ccc(C(=O)NCCSc2c(-c3ccccc3)[nH]c3ccccc23)cc1	11µM*
CCCNC(=O)N1CCC(c2nc(CCOc3cccc(C)c3)no2)C1 (stereo not given)	i
CCc1cn(C[C@H](NC(=O)C2CCC2)C(=O)O)c(=O)[nH]c1=O	-23%[44.1 µM]
Cc1ccc(Cn2c(C3CCN(C(=O)c4ccc(C(C)(C)C)cc4)CC3)n[nH]c2=O)cc1	2.5µM*
CC(=O)N1CC2(CCN(C(=O)c3ccc(Cl)cc3)CC2)Cc2ccccc21	3%
O=C1C(N2CCN(S(=O)(=O)c3cccs3)CC2)CCN1Cc1cccnc1 (stereo not given)	-11%
O=C1NC(C(=O)NCc2ccc(OC(F)(F)F)cc2)Cn2cccc21 (stereo not given)	i
CC(C)NC(=O)N(C1CC1)C1CCOC2(CCN(C(=O)NCc3ccccc3)CC2)C1 (stereo not given)	9%
CC1=C(c2ccc(F)cc2)S(=O)(=O)N=C1N1CCC(C(=O)NCCc2ccccc2)CC1	i
COc1ccccc1NC(=O)c1ccccc1NC(=O)c1ccccc1	-1%
CC1=NOC2(CCN(Cc3ccccc3)CC2)C1	-11%[44.1 µM]
CCOc1ccc(NC(=O)CN2CCN(Cc3ccccc3)S2(=O)=O)cc1	5.6µM*
CCOC(=O)c1ccccc1NC(=O)C1CCN(c2ncnc3c2nc2n3CCCCC2)CC1	-7%
CN(c1ccccc1)c1ccc2c(n1)CN(CC(=O)N1CCCC1)C(=O)CO2	-14%[44.1 µM]
Cc1ccccc1C(=O)N1CCC(c2nn(Cc3ccccc3)c(=O)[nH]2)CC1	-16%
COC[C@@H]1CN(C(=O)c2ccoc2C)C[C@H]1c1nc(C)no1	19%
COc1ncccc1CNC[C@H]1O[C@@H]2C[C@@H](CC(=O)NC(C)C)O[C@@H]2[C@@H]1O	5%[44.1 µM]
COc1ccc(-n2nc(C)c([C@@H]3C=C[C@@H](NCc4ccc(N(C)C)cc4)C3)c2C)cc1	1.6µM*
SMILES	Pf Dd2 growth
COC[C@@H]1CN(Cc2ccc(C)cn2)C[C@H]1C(=O)NC1CC1	i
CC(C)CC(=O)N[C@H](C)c1c(-c2ccc(F)cc2)noc1C(=O)O	-10%[44.1 µM]
COCCCn1c(C)cnc1C1CCN(C(=O)NC2CCCCC2)C1 (stereo not given)	-14%
O=C1CC(c2ccccc2)N(C(=O)CNC(=O)c2nccc3ccccc23)CCCCCCN1 (stereo not given)	0.35µM*
O=C(c1cccc(Cl)c1)N1CCC2(CC1)CC(Cc1ccccc1)=NO2	-14%
COC(=O)c1c(NC(=O)COc2ccc(OC)cc2)sc2c1CCC(C)C2 (stereo not given)	-1%
Cc1c(C(=O)OC2CCC(C)CC2)[nH]c2c1C(=O)CC(c1ccccc1Cl)C2 (stereo not given)	-27%
COc1cc2c(cc1OC)C(COc1ccccc1OC)N(C(=O)COc1ccc(Cl)cc1)CC2 (stereo not given)	8.9µM*
Cc1cc(Cl)ccc1NS(=O)(=O)c1ccc2c(c1)CCN2S(C)(=O)=O	0%
CN1CCC(N2CCC(O)(c3csc(CN4CCc5ccccc5C4)n3)CC2)CC1	i
COc1ccc(CN2Cc3cc(NC(=O)c4ccc5c(c4)OCO5)ccc3OC(C)C2=O)cc1 (stereo not given)	-7%
O=C1CC(c2ccccc2)N(Cc2cn[nH]c2-c2cccs2)CCCCCN1 (stereo not given)	-9%
Cc1cccc(-n2nc(C)c(CCC(=O)N3CCSCC3)c2Oc2ccccc2)c1	-2%
COCCC(=O)N1CCN(C(=O)N2CC3CC(C2)[C@H]2CCCC(=O)N2C3)CC1 (stereo not given in full)	-4%
CC(C)Cc1cc(C(=O)N2CCc3nc(-c4ccccc4)[nH]c3C2)nc(=O)[nH]1	-21%
Cc1ccccc1S(=O)(=O)N1CCn2nnc(CCC(=O)NC3CC3)c2C1	18%
O=C(NC1CC1)C1(CCO)CC12CCOCC2 (stereo not given)	20%
O=C1NCCOCCN(S(=O)(=O)c2cccc3cccnc23)[C@@H]2CCCC[C@H]12	-13%
CCCN(CCC)C(=O)[C@@]12CCCC[C@H]1N(CCC(C)C)C(=O)CC2	10µM*
C[C@@H]1CCC[C@H](C)N1CC(=O)N1CCn2nc(Cc3ccccc3)cc2C1	11µM*

High-throughput results: PubChem BioAssay, National Center for Advancing Translational Sciences (NCATS)
